TRPM1 prom inh = reduces MITF-dependent TRPM1 promoter luciferase signal; SK-MEL-5 TRPM1 promoter luciferase, 24 h; inhibition, % at 12.5 µM; hit rate 0.83% among 330,000; AID 488899;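 active = mean inhibition across replicates of 60% or more, whatever share of single replicates reaches that level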
697 NFkB inh = lowers PMA/ionomycin-induced NF-kB signal in 697 B cells; 697 B-cell NF-kB luciferase reporter, 16 h; inhibition, % at 4 µM; hit rate 0.33% among 330,000; AID 435022; in the data active = inhibition above about 35%
Shn3 3UTR inh = inhibitors of Schnurri-3 3'UTR reporter in osteoblasts; Clone20 osteoblast Shn3 3'UTR firefly luciferase, 24 h; inhibition, % at 12.5 µM; hit rate 0.52% among 360,000; AID 588674;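 active = mean inhibition of at least 75% with every replicate also reaching 75%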;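 note: 0% = median of neutral control wells and 100% = pilot-screen positive control compound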
Gli-Sufu antag = Gli-Sufu pathway antagonism. hit rate 0.74% among 340,000. Sufu-KO-LIGHT fibroblasts, Gli luciferase reporter luminescence. inhibition, % at 5 µM;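 active = inhibition above about 55%, limit read from the data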;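 note: 0% = DMSO-treated cells and 100% = wells with medium but no cells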
EBV LMP1 NFkB = Epstein-Barr LMP1 NF-kappaB reporter inhibition. LMP1-induced NF-kappaB luciferase reporter cells, luminescence. inhibition, % at 12.5 µM. hit rate 0.69% among 350,000; in the data active = inhibition above about 41%;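 note: 0% = neutral control wells and 100% = reference inhibitor control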
Jurkat NFkB inh = inhibitors of the PMA/ionomycin-induced NF-kB reporter in Jurkat cells; PMA/ionomycin-induced NF-kB luciferase reporter, luminescence; hit rate 0.53% among 330,000; inhibition, % at 4 µM; in the data active = inhibition above about 50%
Numbers without * were called inactive; . = no result shown. An excerpt weighted towards active compounds, which were near 2.3% of everything screened.

SMILES	TRPM1 prom inh	697 NFkB inh	Shn3 3UTR inh	Gli-Sufu antag	EBV LMP1 NFkB	Jurkat NFkB inh
Cc1onc(-c2c(Cl)cccc2Cl)c1C(=O)Nc1ccc2c(c1)OCCO2	7	-7	17	0	11	4
Cc1ccc(-c2cc(C(F)F)n3ncc(C(=O)N4CCCCC4c4cccnc4)c3n2)cc1 (configuration not stated)	30	1	12	8	-15	4
CCCCC(=O)NC(c1ccccc1Cl)c1ccc2cccnc2c1O (configuration not stated)	71*	-26	88*	86*	72*	41
Cc1c(Cl)sn(-c2ccc(Cl)cc2)c1=O	97*	8	91*	17	11	43
CC1CCN(c2ccc([N+](=O)[O-])cc2C(=O)O)CC1	8	1	-1	-5	-4	-5
COc1ccccc1N1CCN(c2ccc(-c3ccccc3)nn2)CC1	40	-174	-3	-67	70*	-22
COc1ccc(Cn2nnnc2C(CC(C)C)N2CCN(c3ccccc3)CC2)cc1 (configuration not stated)	1	7	25	10	8	3
COc1cccc2cc(-c3nnc(-c4ccccc4)o3)c(=O)oc12	4	-186	16	-54	50*	-93
O=C(C1CCN(S(=O)(=O)N2CCCCC2)CC1)N1CCCCC1	-1	12	-12	2	56*	2
Nc1nc(N)nc(-c2ccc(Oc3ccccc3)cc2)n1	-18	-24	-36	-5	3	-16
CCCCCCCC(=O)Nc1ccc(C(=O)N/N=C/c2cccc([N+](=O)[O-])c2)cc1	72*	-6	39	-16	-58	1
CCOC(=O)c1c(-c2ccccc2)oc2cc(CN(C)C)c(O)c(CN(C)C)c12	31	-55	94*	-12	5	16
O=S(=O)(NCc1cn2ccccc2n1)c1cccs1	-28	-9	-20	-10	7	-20
COc1ccc(-c2cc(C#N)nc(Cl)n2)cc1	66*	24	8	-3	3	9
CCCSc1nc(N2CCCC2)c2c(c1C#N)CC(C)(C)OC2	5	-40	10	2	-3	-3
C[C@@H]1CN([C@@H](C)CO)S(=O)(=O)c2ccc(/C=C/c3ccccc3)cc2O[C@@H]1CN(C)Cc1ccc(C(=O)O)cc1	.	.	-5	.	55*	.
CCOC(=O)N1CCC(NC(=O)C2CCCN(Cc3nc(-c4cccc(C)c4)oc3C)C2)CC1 (configuration not stated)	72*	-21	86*	48	19	26
CC12CCC(=O)N1C(C(=O)Nc1ccc(Br)cc1Cl)CS2 (configuration not stated)	-2	24	-1	-3	-7	18
C[C@H](NCc1c[nH]c2ccccc12)c1ccccc1	18	11	5	5	81*	9
COc1ccccc1Cn1c(C)nc2ccccc21	.	4	-10	-13	.	7
COc1cccc(CC(NC(C)=O)C(=O)NC2CCN(S(=O)(=O)c3ccc4ccccc4c3)CC2)c1 (configuration not stated)	4	28	17	-2	4	16
CCn1c2c(c(=N)c3c1CCC3)CCC2	7	10	14	-8	-7	13
CN(C)c1ncnc2c1C(c1ccccc1)C(C)(C)O2 (configuration not stated)	0	.	96*	-35	8	.
CN(Cc1ccccc1)C(=O)CN1C(=O)c2ccccc2S1(=O)=O	-1	10	2	10	-10	7
CCN(CC)CCn1cnc2c([nH]c3cccc(OC)c32)c1=O	7	-8	-15	-18	-4	0
SMILES	TRPM1 prom inh	697 NFkB inh	Shn3 3UTR inh	Gli-Sufu antag	EBV LMP1 NFkB	Jurkat NFkB inh
C=CC[n+]1c(-c2ccc(OCC)cc2)csc1NNC(=O)Nc1ccccc1	0	-13	88*	36	-2	27
Cc1cccc(C)c1NC(=O)C1(C)CCC(=O)N1c1cc(C(C)(C)C)nn1C (configuration not stated)	.	.	-50	.	.	.
CCCCOC(=O)Cn1c(=O)n(CC(=O)OCCCC)c2ccccc21	5	-5	-18	-13	2	-2
COc1ccc(-n2c(C)c(C(C)=O)c3cc(O)ccc32)cc1	1	26	6	-14	57*	50
O=C(Nc1ccccn1)c1onc2c1CCCC2	7	-118	39	-1	41*	-51
COC(=O)c1ccc(N)c(N=CC2=C(O)CC(C)(C)CC2=O)c1	-7	-55	-12	-7	0	-9
COc1ccc(-c2nnc(NC(=O)c3cc(C)on3)s2)cc1	-20	-20	-24	-44	2	-12
CCOc1ccc(N(CC(=O)N2CCc3ccccc32)S(=O)(=O)c2c(C)noc2C)cc1	20	17	-7	3	47*	19
CC(C)(C)c1cc(C(=O)N/N=C/c2ccccc2O)n(-c2ccccc2)n1	48	-67	91*	45	9	4
Cc1csc2c(NC3CCN(Cc4ccccc4)CC3)ncnc12	-3	-31	60	8	-10	22
COc1ccccc1CNC(=O)CSc1nc(N)c(C#N)c(-c2cccs2)c1C#N	13	-24	10	3	20	3
O=C(O)c1cccc(N/N=C/c2ccc(-c3ccccc3)cc2)c1	24	.	-7	-326	8	.
O=C(NC1CCCCC1)N1CCN(c2ccc([N+](=O)[O-])cc2)CC1	15	-16	60	38	75*	29
COc1ccc(CC(=O)OCC(=O)N2CCN(S(=O)(=O)c3ccc(C)cc3C)CC2)cc1OC	1	7	11	-8	1	4
Cc1ccc(S(=O)(=O)N(C)CC(=O)Nc2cccc3c2CCCC3)cc1	7	7	-3	-3	0	-4
O=C(c1ccccc1F)N1CCN(c2ccc([N+](=O)[O-])c3cccnc23)CC1	3	0	1	5	12	-8
O=C(/C=C/Nc1ccc(Br)cc1F)c1ccccc1	28	-188	26	-9	65*	-129
CCCOc1ccc2oc(=O)c3c(c2c1)CCCN3C(=O)CN1CCN(c2ncccn2)CC1	1	15	94*	-1	-6	5
O=C(CSc1nnc(Nc2ccccc2)s1)NC1CCS(=O)(=O)C1 (configuration not stated)	0	-5	90*	-12	5	-10
COc1cccc(-c2csc3ncnc(Sc4nnnn4C)c23)c1	71*	-85	-12	35	75*	-6

Bioassay records deposited in PubChem BioAssay by several laboratories.
